TDP1 cell CPT: DT40-hTDP1 cell growth loss with CPT. chicken DT40 Tdp1-/-;hTDP1 cells + 20 nM CPT, ATP luminescence, 48 h. hit rate 12% among 420,000. Potency, µM (doses to about 46.2 µM), usual class: inhibitors. AID 686979; also: nearly all actives have a fitted effect of over 55% in size
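Cell growth measured by CellTiter-Glo luminescence after a minimum 48 h, 37 C compound exposure with 20 nM CPT in Tdp1-knockout DT40 cells stably expressing hTDP1, seeded 400/well; qHTS titration format.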
ATXN viability: cell viability loss in ATXN counter-screen; S2 cells (HEK-293 line with an ATXN2-luciferase reporter) viability, CellTiter-Fluor protease fluorescence, 24 h; Potency, µM (highest dose often 56.7 µM), actives largely listed as cytotoxic; AID 651635; hit rate 0.49% among 400,000; also: nearly all actives have a fitted effect of over 40% in size
TGFb SMAD3 inh: inhibitors of TGF-b signaling; HepG2 CAGA-GFP TGF-b/SMAD3 reporter, GFP fluorescence, 18 h; TGF-beta stimulated, 500 pg/mL final; Potency, µM (doses to about 46.1 µM), actives largely listed as inhibitors; hit rate 1.2% among 410,000; AID 588855; also: nearly all actives have a fitted effect of over 65% in size
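First, reporter cells (HEPG2 CAGA-GFP) rested 2 h at 37 degrees C. Next, compounds were pinned in and TGF-beta added to 500 pg/mL final. After 18 h, GFP was imaged per cell and summed per well.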
ATXN2 expr inh: reduces ATXN2 reporter expression in HEK-293 cells; HEK-293 ATXN2-luciferase reporter, luminescence, 24 h; Potency, µM (top dose mostly 57 µM), actives largely listed as inhibitors; hit rate 0.72% among 360,000; AID 1745845; also: nearly all actives have a fitted effect of over 55% in size
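qHTS (up to 57 uM final) was run with 24 h compound exposure of reporter cells at 37 °C. Each well was multiplexed: SteadyGlo luminescence measured ATXN2-luciferase expression after a fluorogenic Gly-Phe-AFC viability readout (25 uM final).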
DT40 TDP1 no CPT: qHTS for Inhibitors of human tyrosyl-DNA phosphodiesterase 1 (TDP1): qHTS in cells in absence of CPT. hit rate 15% among 420,000. AID 686978, 2013. Potency, µM (highest dose often 46.2 µM), most hits filed as inhibitors. DT40 Tdp1-/- hTDP1 cells, no CPT, ATP luminescence, 48 h; also: nearly all actives have a fitted effect of over 55% in size
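DT40 Tdp1-/-;hTDP1 cells, no CPT (DMSO vehicle only), 400 cells/well; compounds pin-transferred; ≥48 hr, 37 °C; CellTiter-Glo 30 min RT dark, luminescence read.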
HepG2 tox: HepG2 cytotoxicity, counter-screen for TGF-b inhibitors; HepG2 CAGA-GFP viability, ATP luminescence, 18 h; Potency, µM (doses to about 46.1 µM), usual class: cytotoxic; hit rate 0.76% among 410,000; AID 588856
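HepG2 CAGA-GFP cells (1000/well, DMEM with 1% FBS) received compound, then TGF-beta at 500 pg/mL final, and were incubated 18 hours at 37 degrees C. Viability was read by CellTiter-Glo luminescence. Media-only wells were set as complete cell-killing and DMSO as no toxicity.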
A number is an active result; – = inactive; ? = inconclusive; · = not tested or not shown; ! = not active in a repeat; [ ] = remark or other dose. Only some compounds are listed: those with a hit (about 17% of all), similar ones and a draw of the others. Calls follow the shape of the dose curve; as a rule, active = well fitted curve in the direction sought with a large enough effect; inconclusive = small, poorly fitted or top-dose-only effect, or another doubt; inactive = no such curve, though single readings can be large; an effect the other way counts as inactive or inconclusive.

SMILES | TDP1 cell CPT | ATXN viability | TGFb SMAD3 inh | ATXN2 expr inh | DT40 TDP1 no CPT | HepG2 tox
S=C(Nc1cccc2ccccc12)Nc1cccc2ccccc12 | ? | – | – | – | ? | –
Cc1cc(NC(=O)CN2CCOCC2)n(-c2ccccc2)n1 | – | – | – | – | – | –
COC(=O)c1ccc2c(c1)N(Cc1cc(C)ccc1C)C(=O)c1ccccc1S2(=O)=O | ? | · | ? | · | ? | –
CC(=O)Nc1ccccc1OCC(=O)N(Cc1ccccc1)C(C)C | 16.4µM | ? | ? | – | 13µM | –
CCCCCCCC/C=C/C(=O)O | · | – | · | – | · | ·
COc1ccc(-c2cc(C(=O)OCC(=O)c3ccc(C)cc3)c3cccc(Cl)c3n2)cc1 | ? | – | – | – | ? | –
COc1cccc(CN(C)C(=O)c2cnn(-c3nccc(-c4ccc5c(c4)OCO5)n3)c2C)c1 | –[9.04 µM] | – | · | · | – | ·
CCCc1c(-c2cccc(Br)c2)ncn1Cc1ccccc1OC | ? | ? | · | – | 21µM | ·
CC(C)CNC(=O)c1ccccc1NC(=O)CN(c1ccc2c(c1)OCCO2)S(C)(=O)=O | – | – | – | – | – | –
CCOC(=O)N1CCN(C(=O)CCN2C(=O)/C(=C\c3cccc(OC)c3)SC2=S)CC1 | – | ? | – | – | 14.6µM | –
O=C(Nc1ccc2oc(-c3ccccc3)nc2c1)c1ccco1 | ? | – | ? | – | ? | –
O=C(C1CCCN(S(=O)(=O)c2ccc(Br)s2)C1)N1CCN(c2ccccc2)CC1 (centres undefined) | 18.4µM | ? | ? | – | 13µM | –
COc1ccc(CCNC(=O)C(=O)NCC(c2cccs2)S(=O)(=O)c2ccccc2)cc1 (centres undefined) | ? | – | – | – | ? | –
Nn1c(Cc2cccc3ccccc23)nnc1SCc1ccc(Cl)c(Cl)c1 | – | ? | ? | – | – | –
O=C(c1ccc(Br)o1)N1CCN(c2ccc3nnc(-c4ccccc4)n3n2)CC1 | 16µM | ? | – | – | 15µM | –
CC(C)(C)c1ccccc1NC(=O)c1ccc(-n2cncn2)c([N+](=O)[O-])c1 | – | – | – | – | – | –
CNC(=O)COc1coc(CN2CCN(C(=O)c3ccco3)CC2)cc1=O | – | – | – | – | – | –
COc1c(OC(C)=O)ccc(/C=C/c2ccc3cccc(OCc4ccccc4)c3n2)c1[N+](=O)[O-] | 14.6µM | ? | ? | – | 14.6µM | –
O=C(Cc1ccccc1F)Nc1cc(S(=O)(=O)N2CCCC2)ccc1Cl | – | – | – | – | – | –
NC(=O)COCCN1CCN(C(c2ccccc2)c2ccc(Cl)cc2)CC1 (centres undefined) | ? | – | · | – | ? | ·
CCN1CCc2nc3sc(C(=O)N4CCc5ccccc5C4)c(N)c3cc2C1 | ? | – | – | – | ? | –
COc1cccc(-c2cccc3c2NC(=O)C3(C)Cc2cccc(F)c2)c1 (centres undefined) | ? | – | ? | – | 21µM | –
COc1cc(/C=N/NC(=O)c2cccc3ccccc23)cc(OC)c1OC | – | – | – | – | ? | –
NC(=O)c1cccc(Nc2nc(C(N)C3CCCCC3)cs2)n1 (centres undefined) | ? | ? | – | – | ? | –
O=C(Nc1ccc2nc(SCC(=O)N3CCOCC3)sc2c1)c1cccc(F)c1 | 23µM | · | – | · | 21µM | –
SMILES | TDP1 cell CPT | ATXN viability | TGFb SMAD3 inh | ATXN2 expr inh | DT40 TDP1 no CPT | HepG2 tox
Cc1nc(N2CCN(Cc3ccc4c(c3)OCO4)CC2)c2cc(-c3ccccc3)sc2n1 | 18µM | – | ? | – | 23µM | –
Cn1c(=O)n(CCOc2ccccc2Cl)c2ccccc21 | – | – | – | – | 5.8µM | –
O=C(CN1C(=O)/C(=C2\SC(=S)N(C3CCS(=O)(=O)C3)C2=O)c2ccccc21)Nc1ccccc1 (centres undefined) | ? | – | – | – | 13µM | –
COc1cccc(CNC(=O)C2CCN(c3cnccn3)CC2)c1 | – | – | ? | – | – | –
CCNC(=O)COc1ccc(/C=C2\COc3ccccc3C2=O)cc1OC | 14.6µM | ? | ? | ? | 13µM | –
CCOC(=O)c1cc(C)n(CC2CCC(C(=O)Nc3ccc(OC)c(OC)c3)CC2)c1C (centres undefined) | – | · | – | · | – | –
CCOC(=O)C1CCCCN1S(=O)(=O)c1ccc2c(c1)CC(C)N2C(=O)C1CCC1 (centres undefined) | 23µM | – | – | · | 9.2µM | –
CC(C)C[C@H]1COc2cc(N3CC[C@H](O)C3)ccc2S(=O)(=O)N1 | – | – | · | – | – | ·
CCCCCCCNC(=O)C1(CC2CC(c3cccc(Br)c3)=NO2)CCN(C(=O)OC(C)(C)C)CC1 (centres undefined) | ? | – | – | – | 14.6µM | –
CCC1N=C(SC)NC(C)=C1C(=O)c1ccccc1 (centres undefined) | – | – | – | · | – | –
O=C(Cc1ccccc1)N(Cc1cccnc1)c1nc2c(F)cccc2s1 | ? | · | 1.6µM | · | ? | –
COCCn1c(C)c(C)c2c(NCCc3ccccc3)ncnc21 | 23.1µM | – | – | · | 16.4µM | –
C=CCn1c(SCc2c(C)noc2C)nc2sc3c(c2c1=O)CCCC3 | 18µM | – | – | – | ? | –
CC(=O)Nc1ccc(-c2ccnc3c2CC(C)(C(=O)Nc2ccc4c(c2)OCO4)O3)cc1 (centres undefined) | 18µM | ? | – | – | ? | –
CC1CCN(C(=O)C2CCN(S(=O)(=O)c3ccc4c(c3)CC(C)N4C(=O)C3CC3)CC2)CC1 (centres undefined) | – | – | – | – | ? | –
OC1(c2ccc(Cl)cc2)CCNCC1 | · | – | · | – | · | ·
O=C(NN=C1CCCCCCCCCCC1)c1cccc(S(=O)(=O)N2CCOCC2)c1 | – | – | ? | – | – | –
COc1ccc(-c2nc(C)c(CCNS(=O)(=O)c3cc(Cl)ccc3Cl)s2)cc1 | · | ? | ? | ? | · | –
COc1ccc(OC)c(NC(=O)CSc2nccn2-c2cc(C)cc(C)c2)c1 | 15µM | – | – | – | 16µM | –
O=C(Nc1ccc(Br)c(Br)c1)C1CCCO1 (centres undefined) | – | – | – | – | – | –
CCn1c(=O)c(CCC(=O)N2CCOCC2)c(C)c2c(C)nn(-c3ccccc3)c21 | ? | ? | ? | ? | 21µM | –
Cc1ccc2nc(C3CCCCC3)c(Cc3ccccc3C(F)(F)F)n2c1 | – | ? | ? | ? | 16.4µM | –
Cc1ccc(OCC(=O)Nc2ccc(N3CCN(C(=O)c4ccco4)CC3)cc2)cc1 | ? | – | – | – | 23µM | –

Screening results deposited in PubChem by National Center for Advancing Translational Sciences (NCATS).
